For 21 compounds, outcome and Potency results are on record in PubChem BioAssay (NCATS).

For assay [1], the target named is Alpha-galactosidase A (Homo sapiens) (UniProt P06280). Briefly: Counterscreen for Glucocerebrosidase Inhibitors: qHTS Assay for Human alpha-Galactosidase at pH 4.5 (AID 992). The note with it: purified enzyme, fluorogenic substrate; series mostly up to 76.9 µM. The essentials: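 Each compound is preincubated briefly with 2 nM enzyme before substrate addition (80 uM); plates then sit 20 min at ambient temperature, are quenched with 1M NaOH/1M glycine, and read fluorometrically.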

Assay [2] has as its target alpha-glucosidase (Oryza sativa, rice) (UniProt Q653V4). Briefly: Counterscreen for Glucocerebrosidase Inhibitors: qHTS Assay for Rice alpha-Glucosidase at pH 5.0 (AID 997). The note with it: rice alpha-glucosidase enzyme activity; series mostly up to 76.9 µM. The essentials:
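Endpoint fluorogenic assay at pH 5.0: compounds (0.7 nM to 77 uM) titrated against 4 nM rice enzyme and 400 uM 4-MU-alpha-glucoside for 20 min at room temperature; NaOH/glycine stop, read ex 365/em 440 nm, Hill-fitted AC50.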
On the technique in general: Counterscreens check selectivity or assay interference.

The target in assay [3] is DNA repair nuclease/redox regulator APEX1 (Homo sapiens) (UniProt P27695). Kind of assay: qHTS Validation Assay for Inhibitors of the Human Apurinic/apyrimidinic Endonuclease 1 (APE1) (AID 1705; further: potency means the concentration at half of the fitted maximal effect). The note with it: purified APE1 endonuclease activity, fluorescence, titration; series mostly up to 57.1 µM. The essentials:
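Human APE1 was preincubated with compound for 15 min at room temperature, then 50 nM (final) THF-abasic double-stranded DNA substrate bearing 5'-TAMRA and 3'-BHQ-2 was added. Incision-driven fluorescence rise (ex 525/em 598 nm) was read kinetically.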
In general terms: In qHTS, concentration-response curves come from the screen itself.

A short description of assay [4]: Counterscreen for APE1 Inhibitors: Fluorescent Dye Displacement Validation Assay (AID 1707). As to conditions: fluorescent dye displacement from DNA; series mostly up to 57.1 µM. The essentials: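 Loss of Thiazole Orange fluorescence marks promiscuous DNA binders. The dye (250 nM) is mixed with 50 nM abasic-site dsDNA in pH7.5 Tris buffer containing MgCl2, then compounds are added and emission is read once.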

Assay [5] concerns the target Endonuclease 4 (Escherichia coli (strain K12)) (UniProt P0A6C1). Briefly: Counterscreen for APE1 Inhibitors: qHTS Validation Assay for Inhibitors of Endonuclease IV (AID 1708). Further: potency means the concentration at half of the fitted maximal effect. The note with it: E. coli endonuclease IV, DNA cleavage fluorescence; series mostly up to 57.1 µM. In outline:
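Incision of a double-stranded 50 nM TAMRA/BHQ-2 abasic substrate was followed kinetically (525/598 nm, reads every 60 s) after 15 min enzyme–compound preincubation with 2 nM EndoIV in pH 7.5 Tris buffer with MgCl2, DTT and Tween-20; concentration-response format.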

Assay [6] is described as follows: qHTS for differential inhibitors of proliferation of Plasmodium falciparum line 7G8 (AID 1815).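 Further: parasite growth measured after three days of incubation.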 Further: potency means the concentration at half of the fitted maximal effect. As to conditions: Plasmodium falciparum 7G8 proliferation inhibition; series mostly up to 28.7 µM.
The nature of assay [7]: qHTS for differential inhibitors of proliferation of Plasmodium falciparum line GB4 (AID 1816).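 Further: parasite growth measured after 72 h incubation.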 Further: potency means the concentration at half of the fitted maximal effect. The note with it: Potency: Plasmodium falciparum GB4 proliferation inhibition; series mostly up to 28.7 µM.
Assay [8] can be described thus: qHTS for differential inhibitors of proliferation of Plasmodium falciparum line 3D7 (AID 1876). Further: potency means the concentration at half of the fitted maximal effect. The note with it: P. falciparum 3D7 proliferation inhibition; series mostly up to 28.7 µM.
The nature of assay [9]: Cell Viability - LYMP2-012 (AID 982).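 Further: cellular ATP by luciferase luminescence where a drop means cytotoxicity; cells exposed to compound for one day before reading; nearly all actives have a fitted effect of over 55% in size.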 As to conditions: LYMP2-012 lymphoblastoid cell viability qHTS; series mostly up to 92.2 µM.
Assay [10] is described as follows: Cell Viability - LYMP2-014 (AID 983).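 Further: cells exposed to compound for 24 h at 37 °C; nearly all actives have a fitted effect of over 50% in size.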 As to conditions: LYMP2-014 lymphoblastoid cells, viability qHTS; series mostly up to 92.2 µM. In outline: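 Cells are plated at 2500/well and left 5 hr at 37 C. Compounds are added across a concentration range and incubated 24 hr at 37 C in complete medium. CellTiter-Glo is added, and luminescence is read after 30 min at room temperature.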

Assay [11] is described as follows: Cell Viability - LYMP2-016 (AID 984).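 Further: cells exposed to compound for 24 hours at 37 °C; nearly all actives have a fitted effect of over 55% in size.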 The note with it: LYMP2-016 lymphoblastoid cell viability, qHTS; series mostly up to 92.2 µM. The essentials:
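Human lymphoblastoid cells (LYMP2-016), 2500/well in complete medium, preincubated 5 hr at 37 C, then compound-treated 24 hr at 37 C. Intracellular ATP read by CellTiter-Glo luminescence after 30 min at room temperature; AC50 from Hill-equation concentration-response fits.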

Assay [12] in a line: Cell Viability - LYMP2-018 (AID 985).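 Further: compound exposure lasted 24 hr at 37 °C; nearly all actives have a fitted effect of over 50% in size.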 As to conditions: LYMP2-018 lymphoblastoid cells, viability (qHTS); series mostly up to 92.2 µM. The essentials: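 Seed 2500 lymphoblastoid cells per well, incubate 5 hr at 37 C, add compound and incubate 24 hr at 37 C, add CellTiter-Glo, wait 30 min at room temperature, then read luminescence.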
Assay [13] is described as follows: Cell Viability - LYMP2-020 (AID 986).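 Further: cells exposed to compound for 24 h at 37 °C; nearly all actives have a fitted effect of over 55% in size.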 The note with it: series mostly up to 92.2 µM. In outline: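 Seed 2500 cells per well and incubate 5 hr at 37 C. Add compounds at a concentration series and incubate 24 hr at 37 C. Add CellTiter-Glo, wait 30 min at RT, read luminescence, and fit a Hill curve for AC50.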
A short description of assay [14]: Cell Viability - LYMP2-022 (AID 987). Further: nearly all actives have a fitted effect of over 55% in size. As to conditions: LYMP2-022 lymphoblastoid cell viability; series mostly up to 92.2 µM. In outline: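 Cells were seeded at 2500 per well, rested 5 hr at 37 C, and treated with titrated compounds for 24 hr at 37 C. Cellular ATP was then quantified by luciferase luminescence, and AC50 values were derived from Hill-modelled concentration-response curves.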

A short description of assay [15]: Cell Viability - LYMP2-024 (AID 988). Further: nearly all actives have a fitted effect of over 60% in size. As to conditions: LYMP2-024 lymphoblastoid cell viability; series mostly up to 92.2 µM. The essentials: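 qHTS cytotoxicity, human lymphoblastoid line, complete medium; 24 h cpd treatment, 37 C; CellTiter-Glo ATP luminescence readout; tetraoctylammonium bromide positive control; AC50 via Hill fit.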
Assay [16] can be described thus: Cell Viability - LYMP2-026 (AID 989).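 Further: cells exposed to compound for 24 h at 37 °C; nearly all actives have a fitted effect of over 50% in size.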 As to conditions: LYMP2-026 lymphoblastoid cell viability, qHTS; series mostly up to 92.2 µM. The essentials: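 Cells are seeded at 2500 per well and held 5 hr at 37 C. Compounds are added in concentration series for 24 hr, then CellTiter-Glo reagent is applied and luminescence read.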
Assay [17] in a line: Cell Viability - LYMP1-002 - Assay at 24 hr (AID 993). As to conditions: LYMP1-002 lymphoblastoid cells viability; series mostly up to 92.2 µM. The essentials: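 Acute toxicity is measured as concentration-dependent loss of cellular ATP in a human lymphoblastoid line (Coriell LYMP1-002) after 24 h treatment in complete medium. ATP is quantified by luciferase luminescence and AC50 derived by Hill modelling.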

A short description of assay [18]: Cell Viability - LYMP1-002 - Assay at 40 hr (AID 994). Further: nearly all actives have a fitted effect of over 60% in size. The note with it: LYMP1-002 lymphoblastoid cell viability; series mostly up to 92.2 µM. The essentials: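 Cells are plated at 2500 per well and rested 5 hr at 37 C. Compounds are added and incubated 40 hr at 37 C. CellTiter-Glo reagent is added for 30 min at room temperature before luminescence is read.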

Results filed as inconclusive are left out. Calls of active or inactive are those of the source. The call rests on the fitted dose curve; in most records, active means well fitted curve in the direction sought with a large enough effect; inconclusive means small, poorly fitted or top-dose-only effect, or another doubt; inactive means no such curve, though single readings can be large; an effect the other way counts as inactive or inconclusive.

DNA repair nuclease/redox regulator APEX1 (Homo sapiens), sequence (P27695 whole entry, looked up): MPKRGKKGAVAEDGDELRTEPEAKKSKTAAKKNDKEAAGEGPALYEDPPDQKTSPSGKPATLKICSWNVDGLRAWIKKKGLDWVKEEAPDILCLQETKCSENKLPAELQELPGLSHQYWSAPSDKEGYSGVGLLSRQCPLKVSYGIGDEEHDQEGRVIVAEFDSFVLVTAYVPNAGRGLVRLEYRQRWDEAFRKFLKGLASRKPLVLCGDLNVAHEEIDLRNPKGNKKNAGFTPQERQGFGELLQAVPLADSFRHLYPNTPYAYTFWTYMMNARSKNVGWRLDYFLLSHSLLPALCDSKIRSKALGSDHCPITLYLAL
Alpha-galactosidase A (Homo sapiens), sequence (P06280 whole entry, looked up): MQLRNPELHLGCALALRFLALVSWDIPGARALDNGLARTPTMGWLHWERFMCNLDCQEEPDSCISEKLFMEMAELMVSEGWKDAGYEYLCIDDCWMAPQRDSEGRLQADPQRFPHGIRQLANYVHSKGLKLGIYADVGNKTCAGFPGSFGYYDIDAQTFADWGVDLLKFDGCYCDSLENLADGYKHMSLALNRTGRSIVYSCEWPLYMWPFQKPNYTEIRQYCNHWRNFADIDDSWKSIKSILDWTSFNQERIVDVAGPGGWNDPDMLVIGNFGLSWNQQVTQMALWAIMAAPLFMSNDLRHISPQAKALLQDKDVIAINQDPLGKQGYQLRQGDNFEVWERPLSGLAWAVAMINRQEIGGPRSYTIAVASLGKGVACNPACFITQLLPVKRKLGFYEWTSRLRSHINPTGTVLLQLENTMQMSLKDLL

With `CN(C)CC/C=C1\c2ccccc2COc2ccccc21`, the compound was called inactive in [1], in [2] and in assay [4]. Moreover, the Potency entry in assay [3] and in assay [5] was “inactive” in each case. Besides, the Potency in assay [6] was 6.31 µM (active); in assay [7], 3.98 µM (active); in assay [8] it was 5.62 µM (active).
As for `CCCCOCCOCCOCc1cc2c(cc1CCC)OCO2`, the Potency entry in assay [9], in [12], in assay [13], in assay [14], in assay [15] and in [18] was “inactive” each time. Also, the outcome in assay [10], in [11], in [16] and in assay [17] was inactive.
On to `C[C@]12CCC(=O)C=C1CC[C@@H]1[C@@H]2C(=O)C[C@@]2(C)[C@H]1CC[C@]2(O)C(=O)CO`, for which the compound was classed as inactive in assay [1], in assay [2] and in [4]. Besides, the Potency entry in [3], in assay [5], in [6], in assay [7] and in assay [8] was “inactive” throughout.
With `C=CCc1ccccc1OCC(O)CNC(C)C` (stereo unspecified), the Potency result in [3] and in assay [5] was “inactive” each time. For the same compound, the result in assay [4] was inactive. Besides, the Potency was 3.55 µM (active) in assay [6], 1.58 µM (active) in [7] and 10 µM (active) in [8].
On to `CC(=O)[C@]1(O)Cc2c(O)c3c(c(O)c2[C@@H](O[C@H]2C[C@H](N)[C@H](O)[C@H](C)O2)C1)C(=O)c1ccccc1C3=O`, for which the Potency was 14.1 µM (active) in assay [3]; 25.1 µM (active) in [5]; 1.58 µM (active) in [6]; 1.12 µM (active) in assay [7]; 0.708 µM (active) in [8].
Turning to `CCCNC(C)C(=O)Nc1ccccc1C` (stereo unspecified), the Potency entry in assay [3], in [5], in assay [6] and in [8] was “inactive” in each case. Besides, the outcome in assay [4] was inactive.
On to `CCc1cccc(N(C)C(N)=Nc2cccc3ccccc23)c1`, for which the compound was called inactive in assay [1], in assay [2] and in assay [4]. Further, the Potency entry in assay [3] and in assay [5] was “inactive” throughout. For the same compound, the Potency in assay [6] is 3.16 µM (active); in [7], 10 µM (active); in assay [8], 12.6 µM (active).
For `CCn1cc(C(=O)O)c(=O)c2cc3c(cc21)OCO3`, the compound was called inactive in assay [1], in assay [2] and in assay [4]. Also, the Potency entry in assay [5] is “inactive”.
For `NS(=O)(=O)c1cc2c(cc1Cl)NC(C1CC3C=CC1C3)NS2(=O)=O` (stereo unspecified), the Potency entry in [3], in assay [5], in assay [6], in [7] and in assay [8] was “inactive” throughout. Moreover, the call in [4] was inactive.
With `CCOC(=O)C1=C(C)NC(C)=C(C(=O)OC)C1c1cccc(Cl)c1Cl` (stereo unspecified), in [3], the Potency entry was “inactive”. In addition, the result in assay [4] was inactive. Also, the Potency in assay [6] was 12.6 µM (active); in assay [7] it was 12.6 µM (active); in [8], 8.91 µM (active).
For `CCC(=O)c1ccc2c(c1)N(CCCN(C)C)c1ccccc1S2`, the compound was called inactive in assay [1], in assay [2] and in [4]. Also, the Potency result in assay [3] was “inactive”. The Potency in assay [6] is 8.91 µM (active); in [7] it was 11.2 µM (active); in assay [8], 10 µM (active).
Consider `CCN(CC)CCNC(=O)c1cc(S(C)(=O)=O)ccc1OC`, for which the compound was classed as inactive in assay [1], in assay [2] and in [4]. Moreover, the Potency entry in assay [3], in assay [6], in assay [7] and in assay [8] was “inactive” throughout.
With `COc1ccc(CN(CCN(C)C)c2ccccn2)cc1`, the Potency entry in assay [9], in [12], in assay [13], in assay [15], in assay [18] and in [3] was “inactive” in each case. Further, the Potency result in [5] and in [8] was “inactive” throughout. Also, the result in assay [10], in [11], in assay [16], in assay [1], in assay [17] and in assay [2] was inactive. Moreover, in [4], the compound was called inactive. In assay [7], the Potency was 8.91 µM (active).
Turning to `C[N+](C)(C)CCOC(=O)CCC(=O)OCC[N+](C)(C)C`, the compound was called inactive in [1], in [2] and in assay [4]. The Potency result in assay [3], in assay [5], in [6], in assay [7] and in assay [8] was “inactive” in each case.
`Cc1nnc(SCC2=C(C(=O)O)N3C(=O)[C@@H](NC(=O)Cn4cnnn4)[C@H]3SC2)s1`: the Potency result in assay [3], in [5] and in assay [8] was “inactive” in each case. In [4], the compound was called inactive.
Consider `CSc1ccc(C(=O)c2[nH]c(=O)[nH]c2C)cc1`, for which the result in [1], in [2] and in [4] was inactive. Further, the Potency entry in assay [3], in [5], in assay [6] and in assay [7] was “inactive” throughout.
With `Cc1nc2c([nH]1)c(=O)n(C)c(=O)n2Cc1ccco1`, the outcome in assay [1], in [2] and in [4] was inactive. For the same compound, the Potency entry in assay [3], in assay [6], in assay [7] and in [8] was “inactive” in each case.
Regarding `O=C(CCCN1CCC(O)(c2cccc(C(F)(F)F)c2)CC1)c1ccc(F)cc1`, the outcome in assay [1], in assay [2] and in assay [4] was inactive. Further, the Potency result in assay [3] and in [5] was “inactive” throughout. In addition, the Potency is 3.55 µM (active) in assay [6], 3.16 µM (active) in assay [7] and 3.55 µM (active) in assay [8].
On to `C[C@]12C=CC(=O)C=C1CC[C@H]1[C@@H]3C[C@@H](O)[C@](O)(C(=O)CO)[C@@]3(C)C[C@H](O)[C@@]12F`, for which the result in [2] and in assay [4] was inactive. Besides, the Potency entry in [3], in assay [5], in [6], in assay [7] and in [8] was “inactive” in each case.
In the case of `O=C1CC2(CCCC2)CC(=O)N1CCCCN1CCN(c2ncccn2)CC1`, the outcome in assay [1], in [2] and in [4] was inactive. In addition, the Potency entry in [3] and in assay [5] was “inactive” in each case.
On to `CNCCCN1c2ccccc2CCc2ccccc21`, for which the call in [1], in assay [2] and in assay [4] was inactive. In addition, the Potency entry in assay [3] and in assay [5] was “inactive” in each case.
